Test results as given in ChEMBL document CHEMBL4513146, “CO-ADD screening of Karazin Kharkiv National University (Ukraine) compounds”.
Entries with a potency or affinity are not part of this list.

Key:
Klebsiella pneumoniae = details: Concentration 32 ug.mL-1;; ASSAY_TEST Inhibition of Bacterial Growth; detection method Absorption (OD600); MEDIA CAMHB; plate type 384well; NBS; CORNING #3640; time 18 hr
Candida albicans = details: Concentration 32 ug.mL-1; ASSAY_TEST Inhibition of Fungal Growth; detection method Absorption (OD530)
Cryptococcus neoformans = details: Concentration 32 ug.mL-1; ASSAY_TEST Inhibition of Fungal Growth; detection method Resazurin; Absorption (OD600-OD570); plate type 384well; NBS; CORNING #3640

Compound | Inhibition (Klebsiella pneumoniae) | Inhibition (Candida albicans) | Inhibition (Cryptococcus neoformans)
CSc1cccc(NC(=O)Cn2nc3c(N4CCCC(C)C4)nccn3c2=O)c1 (stereo not given) | 8.54% | 6.43% | -37.15%
O=C(Cn1nc2ccc(SCc3ccc(Cl)cc3)nn2c1=O)Nc1cccc(F)c1 | -5.89% | 31.36% | -11.95%
CC(C)CCn1c(=O)c2ccc(C(=O)NC3CCCC3)cc2n2c(=S)[nH]nc12 | -1.87% | 0.86% | -11.12%
COc1ccc(-c2cc3c4nnc(CCC(=O)N5CCN(c6ccccc6F)CC5)n4ccn3n2)cc1 | 15.22% | 2.19% | -8.32%
CCC(C)NC(=O)Cn1c(=O)c2nnc(C)n2c2ccccc21 (stereo not given) | 11.59% | 0.05% | -11.45%
COc1ccc(N(Cc2cccc(C)c2)S(=O)(=O)c2ccc3nnc(C)n3c2)cc1 | 7.11% | 0.04% | -1.35%
CN(C(=O)Cn1nc2nc(Nc3ccc(F)cc3)ccn2c1=O)c1ccccc1 | 8.25% | 3.9% | -4.67%
CCc1ccc(N(Cc2ccccc2F)S(=O)(=O)c2cccn3c(C)nnc23)cc1 | 6.64% | 0.88% | -9.4%
O=C(Cn1nc2c(Sc3cccc(F)c3)nccn2c1=O)N1CCN(c2ccccc2)CC1 | 4.19% | 0.68% | -2.85%
N#Cc1cccc(NC(=O)Cn2nc3c4cc(-c5ccc(Cl)cc5)nn4ccn3c2=O)c1 | 3.5% | 20.48% | -13.1%
O=C(CSc1nnc2c(=O)n(-c3ccccc3)ccn12)c1ccc(F)cc1 | 11% | 4.07% | -7.83%
COc1ccc(NC(=O)C(C)Sc2nnc3c(=O)n(-c4cccc(OC)c4)ccn23)cc1 (stereo not given) | 4.86% | -0.02% | -10.81%
COc1ccccc1CNC(=O)Cn1nc2c(N3CCCCCC3)nccn2c1=O | 8.05% | 3.98% | -7.24%
CCCn1c(=O)c2sccc2n2c(=O)n(CC(=O)c3ccc(OC)c(OC)c3)nc12 | 5.35% | -1.4% | -6.57%
CCc1nnc2c(=O)n(CC(=O)Nc3ccc4c(c3)OCCO4)c3ccccc3n12 | 1.64% | 13.49% | -11.52%
Cc1ccc(Oc2nc3ccccc3n3c(=O)n(CC(=O)Nc4cccc(C(F)(F)F)c4)nc23)cc1 | 8.2% | 1.82% | -21.42%
CCOc1ccc(C(=O)CSc2nnc3c(=O)n(-c4cccc(OC)c4)ccn23)cc1 | 2.62% | 7.56% | -12.78%
Cc1ccc(-c2ccc3nn(CC(=O)Nc4ccc(Cl)cc4F)c(=O)n3n2)cc1 | 13.29% | -0.74% | -20.92%
CC(C)c1nnc2c(=O)n(CC(=O)Nc3ccc(F)cc3F)c3ccccc3n12 | 15.02% | 0.81% | -23.4%
Cc1cccc(C)c1NC(=O)Cn1nc2c(SC3CCCCC3)nccn2c1=O | 8.3% | 20.03% | -18.68%

Compound | Inhibition (Klebsiella pneumoniae) | Inhibition (Candida albicans) | Inhibition (Cryptococcus neoformans)
Cc1cccc(C)c1NC(=O)Cn1nc2n(C)c(=O)c3c(c(-c4ccccc4)cn3C)n2c1=O | 10.1% | 0.83% | -9.16%
CCOc1ccc(-n2ccn3c(SC(CC)C(=O)Nc4ccc(C(C)C)cc4)nnc3c2=O)cc1 (stereo not given) | 9.42% | 6.16% | -12.9%
Cc1ccc(Oc2nccn3c(=O)n(CC(=O)Nc4ccccc4Br)nc23)cc1 | 15.36% | 1.31% | -18.92%
Cc1ccc(Sc2nccn3c(=O)n(CC(=O)Nc4c(C)cc(C)cc4C)nc23)c(C)c1 | 17.85% | -0.74% | -21.38%
Cc1nnc2c(S(=O)(=O)N(Cc3ccc(F)cc3)c3ccc(Cl)cc3)cccn12 | 5.76% | 4.67% | -7.17%
COc1cccc(Oc2nccn3c(=O)n(CC(=O)Nc4ccc(OC)c(OC)c4)nc23)c1 | 7.97% | 1.42% | -6.14%
O=C(Cn1nc2c3cc(-c4ccc(F)cc4)nn3ccn2c1=O)NCc1ccccc1Cl | 7.72% | 20.13% | -27.16%
O=C(Cn1nc2ccc(C(=O)NCc3ccccc3)cn2c1=O)Nc1ccc(Br)cc1 | -0.54% | 2.27% | -19.25%
CCCCOc1ccc(-c2cc3c4nnc(SCC(=O)Nc5ccccc5Cl)n4ccn3n2)cc1 | 5.58% | 2.9% | -20.67%
COc1cc(NC(=O)Cn2nc3c(N4CCCC4)nccn3c2=O)cc(OC)c1 | 0.81% | -1.46% | -4.76%
CCCCn1c(=O)c2sccc2n2c(=O)n(CC(=O)c3cccc(OC)c3)nc12 | 13.89% | 1.56% | -15.97%
Cc1ccc(NC(=O)Cn2nc3c(Oc4ccccc4Cl)nccn3c2=O)cc1F | 12.22% | 0.49% | -9.07%
O=C(Cn1nc2c3cc(-c4ccc(Cl)cc4)nn3ccn2c1=O)NCc1ccccc1 | 15.63% | 3.19% | -21.92%
Cc1ccc(CNC(=O)c2ccc3nn(CC(=O)Nc4ccc(C(F)(F)F)cc4)c(=O)n3c2)cc1 | 8.75% | 7.7% | -15.23%
COc1cc(NC(=O)Cn2nc3ccc(SCc4ccc(Cl)cc4)nn3c2=O)cc(OC)c1 | 1.27% | 5.86% | -31.85%
CCc1ccc(N(Cc2ccccc2C)S(=O)(=O)c2cccn3c(CC)nnc23)cc1 | 6.17% | 4.38% | -7.67%
Cc1ccc(-c2cc3c4nn(CC(=O)NCc5ccccc5)c(=O)n4ccn3n2)cc1C | 9.36% | 4.46% | -12.84%
CCOc1ccc(-n2ccn3c(SCC(=O)Nc4ccc(CC)cc4)nnc3c2=O)cc1 | 16.87% | 2.31% | -18.11%
O=C(Cn1nc2nc(Nc3ccc(F)cc3)ccn2c1=O)N1CCCC1 | 10.98% | 0.53% | -8.71%
CCN(CCCNC(=O)CCc1nnc2ccc(-c3ccccc3)nn12)c1ccccc1 | 9.95% | 3.75% | -0.38%

Compound | Inhibition (Klebsiella pneumoniae) | Inhibition (Candida albicans) | Inhibition (Cryptococcus neoformans)
Cc1cc(C)cc(Nc2nc(C)cc3nn(CC(=O)NCc4ccco4)c(=O)n23)c1 | 10.95% | 2.86% | -8.71%
CCc1cccc(C)c1NC(=O)CSc1nnc2ccc(C(=O)Nc3cccc(F)c3)cn12 | 5.93% | 1.09% | -4.75%
CCCCn1c(=O)c2sccc2n2c(SCc3cccc(C(F)(F)F)c3)nnc12 | -0.52% | 0.84% | -14.78%
Cc1cccc(C)c1NC(=O)Cn1nc2ccc(SCc3ccc(Cl)cc3)nn2c1=O | -2.95% | 27.65% | -10.13%
CCOc1ccc(-n2ccn3c(SCC(=O)c4ccccc4)nnc3c2=O)cc1 | 1.87% | 12.91% | -3.51%
O=C(CSc1nnc2c(=O)n(-c3ccccc3)ccn12)NCc1ccc(Cl)cc1 | 5.95% | -0.29% | -12.48%
COc1ccc(NC(=O)Cn2nc3c(N4CCOCC4)nccn3c2=O)cc1Cl | -0.16% | 2.64% | -7.27%
COC(=O)c1cccc(NC(=O)Cn2nc3ccc(-c4ccc(C)c(C)c4)nn3c2=O)c1 | 6.94% | 2% | -13.54%
CCc1nnc2ccc(S(=O)(=O)N(Cc3cccc(OC)c3)c3cccc(F)c3)cn12 | 10.63% | 2.06% | -7.44%
CC(C)c1nnc2c(SCC(=O)N3CCN(c4ccc(F)cc4)CC3)nc3ccccc3n12 | 12.93% | -0.12% | -22.8%
Cc1ccc(N(Cc2ccccc2F)S(=O)(=O)c2ccc3nncn3c2)cc1 | -0.06% | 0.13% | -11.13%
Cc1ccc(Sc2nccn3c(=O)n(CC(=O)Nc4cccc(Cl)c4)nc23)c(C)c1 | 8.68% | 4.74% | -21.78%
O=c1n(Cc2ccc(Cl)cc2)nc2ccc(-c3ccccc3)nn12 | 18.04% | 2.75% | -18.7%
COc1ccc(-c2cc3c4nnc(SCC(=O)Nc5ccccc5F)n4ccn3n2)cc1 | 6.81% | -0.08% | -26.1%
CCOc1ccc(-n2ccn3c(=O)n(CC(=O)Nc4ccc(Br)cc4)nc3c2=O)cc1 | 8.93% | 2.12% | -3.26%
COc1ccc(OC)c(NC(=O)Cn2nc3c(Sc4ccccc4)nc4ccccc4n3c2=O)c1 | 8.31% | 2.83% | -24.8%
Cc1nnc2ccc(S(=O)(=O)N(Cc3cccc(F)c3)c3cccc(F)c3)cn12 | 2.6% | 1.95% | -8.19%
Cc1nnc2c(SCC(=O)N3CCN(c4ccccc4F)CC3)nc3ccccc3n12 | 10.03% | 8.32% | -3.27%
Cc1ccc(-c2cc3c4nn(CC(=O)Nc5c(C)cccc5C)c(=O)n4ccn3n2)cc1 | 9.73% | -0.52% | -14.67%
COC(=O)c1ccccc1NC(=O)Cn1nc2c(Oc3ccc(C)cc3)nccn2c1=O | 2.12% | -2.14% | -10.13%
